This excerpt belongs to a sample that is enriched for hits.
Sa growth 42C = inhibitors of Staphylococcus aureus growth at 42 °C; relative growth, % (concentration not given with the values); AID 720641; hit rate 0.53% among 170,000; S. aureus RN4220 growth, OD600, 20 h; stronger effect = lower value;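 active means relative growth at most 50% at the other temperature and 20+ points below 30 °C, or under 10% at both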
Sa helicase inh = blocks Staphylococcus aureus DNA helicase | purified S. aureus helicase, fluorescence unwinding assay | inhibition, % (test concentration not listed) | hit rate 0.05% among 120,000 | AID 485395; in the data active means inhibition above about 25%, passing the limit was not always enough
HCMV UL50-53 inh = cytomegalovirus nuclear egress complex inhibition; HTRF UL50-UL53 interaction, normalized percent inhibition; inhibition, % (test concentration not listed); hit rate 0.15% among 190,000; in the data active means inhibition above about 27%, passing the limit was not always enough
Each line names hits and unclear results; the compound was inactive in the other large screens.

O=C(c1cccc(N2C(=O)CCS2(=O)=O)c1)N1CCc2ccccc21	none (no result: Sa growth 42C, Sa helicase inh)
Cc1ccccc1-c1nc2scc(CCNS(C)(=O)=O)n2n1	none (no result: Sa growth 42C, Sa helicase inh)
Cc1cccc(-n2nnnc2S(C)(=O)=O)c1	Sa growth 42C -0.6 (no result: Sa helicase inh, HCMV UL50-53 inh)
Nc1ccccc1NCCO	none (no result: HCMV UL50-53 inh)
Cc1[nH]n2c(=O)cc(-c3ccc(Cl)cc3)nc2c1-c1ccccc1	Sa growth 42C -0.5 (no result: Sa helicase inh)
O=C(O)COCC(=O)Nc1ccc2c(c1)oc1ccccc12	none (no result: HCMV UL50-53 inh)
CCOC(=O)c1nnc(Cc2ccc(F)cc2Cl)o1	none
CCOC(=O)c1ccc(Nc2nc3nonc3nc2Nc2cccc(C)c2C)cc1	Sa growth 42C -1.0 (no result: Sa helicase inh)
Clc1cccc(Cl)c1OCCCn1ccnc1	none
Cc1c(-c2ccnc(N)n2)cnn1-c1ccccc1	none (no result: Sa helicase inh)
O=C1C(Sc2ccccc2)=C/C(=N/S(=O)(=O)c2cccs2)c2ccccc21	Sa growth 42C 0.0 (no result: HCMV UL50-53 inh)
Clc1ccc(CNCc2ccc3nccnc3c2)cc1	none (no result: Sa growth 42C, Sa helicase inh)
Cc1cccc(-n2c(Sc3nnnn3-c3ccccc3)nc3ccccc3c2=O)c1C	none
COc1ccc(Br)cc1S(=O)(=O)n1ccnc1	none (no result: Sa growth 42C)
Nc1ccccc1NCCc1ccccc1	Sa growth 42C 9.1
Cc1ccc(-c2ccc(CCC(=O)O)o2)cc1	Sa growth 42C -1.4 (no result: HCMV UL50-53 inh)
FC(F)(F)c1cccc(N=Cc2ccccc2)c1	none
CCc1cc(-c2[nH]ncc2-c2cnn(-c3ccccc3)c2)c(O)cc1O	Sa growth 42C 9.5
COc1ccc(CNC(=O)C(C)N2CCC(c3nc4ccccc4o3)CC2)cc1 (stereo unspecified)	none
Cc1nn(C)c(C)c1CCNC(=O)NCC1CCCO1 (stereo unspecified)	none (no result: Sa growth 42C, Sa helicase inh)
COc1cc(NC(=O)CCc2c(C)nc3nc(CN)nn3c2C)cc(OC)c1	none (no result: Sa growth 42C, Sa helicase inh)
CCOC(=O)C1CCN(C(=O)c2cccc3c2C(=O)N(C2CCCCC2)C3)CC1	none
O=C(O)CCc1ccc(-c2cccs2)o1	none
COc1cc(NC(=O)CNC(C)C)cc(OC)c1	none
CS/C(=N\S(=O)(=O)c1cccs1)NC(=O)c1ccccc1	none
CC(C)(C)c1cc(C(=O)OCCN2CCCCC2)cc(C(C)(C)C)c1	Sa growth 42C 21.9 (no result: HCMV UL50-53 inh)
